# Laboratory results: publication PMC7862700, “An all-to-all approach to the identification of sequence-specific readers for epigenetic DNA modifications on cytosine”
# Key:
# Assay in all cases: DAPPL (digital affinity profiling via proximity ligation, sequencing); 10 mM Tris-HCl pH 7.5, 50 mM NaCl, 1 mM DTT, 4% glycerol, room temperature, 30 min; GST-TFs on glutathione beads, 16-mer random dsDNA library, 0.1% formaldehyde crosslink after washing; high values mean tight binding
# FLI1 = biological target: T1, FLI1 (Homo sapiens, UniProt Q01543 1-452); conditions: protein: recombinant; tags: N-terminal GST; dsDNA, one strand shown
# T1 sequence: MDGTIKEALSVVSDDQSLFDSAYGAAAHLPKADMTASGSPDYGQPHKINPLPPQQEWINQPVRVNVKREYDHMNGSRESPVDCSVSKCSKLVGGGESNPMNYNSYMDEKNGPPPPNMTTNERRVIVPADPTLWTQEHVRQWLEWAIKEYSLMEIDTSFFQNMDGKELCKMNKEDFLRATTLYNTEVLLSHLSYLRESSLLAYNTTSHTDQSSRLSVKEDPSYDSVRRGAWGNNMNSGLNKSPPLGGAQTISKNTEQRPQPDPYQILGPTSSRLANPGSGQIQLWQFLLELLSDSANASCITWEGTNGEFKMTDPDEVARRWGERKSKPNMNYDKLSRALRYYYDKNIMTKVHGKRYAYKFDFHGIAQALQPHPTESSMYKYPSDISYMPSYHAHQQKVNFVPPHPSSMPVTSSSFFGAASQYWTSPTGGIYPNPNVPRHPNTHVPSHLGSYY
# Procedure, shortened: (§1)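 In yeast, human transcription factors were expressed with a GST fusion, then pulled down on glutathione beads and given DNA barcodes. Pooled with a tag-only sample, they were exposed to 200 nmole of a 16-mer random double-stranded DNA library (Tris/NaCl/DTT/glycerol buffer, room temperature, 30 min), washed, crosslinked with 0.1% formaldehyde, proximity-ligated using BsaI/T4 ligase for 1 h at 37 °C, PCR-amplified and read on an Illumina NextSeq500. Each hexamer's frequency of reads for a factor, divided by the matching frequency for the tag-only sample, gives the binding signal.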
# ELK1 = biological target: T2, ELK1 (Homo sapiens, UniProt P19419 1-428); conditions: protein: recombinant; tags: N-terminal GST; dsDNA, one strand shown
# T2 sequence: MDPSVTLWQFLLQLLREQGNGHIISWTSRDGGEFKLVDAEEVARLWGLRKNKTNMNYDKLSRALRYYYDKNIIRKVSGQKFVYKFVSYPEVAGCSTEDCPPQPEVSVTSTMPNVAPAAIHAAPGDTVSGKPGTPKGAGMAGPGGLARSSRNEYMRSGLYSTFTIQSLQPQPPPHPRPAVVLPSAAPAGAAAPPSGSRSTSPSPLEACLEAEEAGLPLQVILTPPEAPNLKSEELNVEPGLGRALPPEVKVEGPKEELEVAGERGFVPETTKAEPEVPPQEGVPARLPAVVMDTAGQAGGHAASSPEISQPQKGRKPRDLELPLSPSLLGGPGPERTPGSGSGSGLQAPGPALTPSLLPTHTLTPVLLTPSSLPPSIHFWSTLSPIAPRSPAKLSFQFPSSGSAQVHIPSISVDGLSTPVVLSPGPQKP
# Procedure, shortened: as §1
# GABPA = biological target: T3, GABPA (Homo sapiens, UniProt Q06546 1-454); conditions: protein: recombinant; tags: N-terminal GST; dsDNA, one strand shown
# T3 sequence: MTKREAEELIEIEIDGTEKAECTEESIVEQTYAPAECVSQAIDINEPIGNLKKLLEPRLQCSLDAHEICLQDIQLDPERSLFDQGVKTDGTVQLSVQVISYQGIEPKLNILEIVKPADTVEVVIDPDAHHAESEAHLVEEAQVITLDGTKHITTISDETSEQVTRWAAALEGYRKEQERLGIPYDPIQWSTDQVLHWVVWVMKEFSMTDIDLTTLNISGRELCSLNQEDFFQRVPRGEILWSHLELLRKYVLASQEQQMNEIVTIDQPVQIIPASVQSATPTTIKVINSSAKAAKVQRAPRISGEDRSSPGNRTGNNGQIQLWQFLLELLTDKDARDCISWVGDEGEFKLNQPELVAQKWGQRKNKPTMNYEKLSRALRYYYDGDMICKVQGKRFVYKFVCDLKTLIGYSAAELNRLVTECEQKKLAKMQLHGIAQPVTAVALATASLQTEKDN
# Procedure, shortened: as §1
# ERG = biological target: T4, ERG (Homo sapiens, UniProt P11308 1-479); conditions: protein: recombinant; tags: N-terminal GST; dsDNA, one strand shown
# T4 sequence: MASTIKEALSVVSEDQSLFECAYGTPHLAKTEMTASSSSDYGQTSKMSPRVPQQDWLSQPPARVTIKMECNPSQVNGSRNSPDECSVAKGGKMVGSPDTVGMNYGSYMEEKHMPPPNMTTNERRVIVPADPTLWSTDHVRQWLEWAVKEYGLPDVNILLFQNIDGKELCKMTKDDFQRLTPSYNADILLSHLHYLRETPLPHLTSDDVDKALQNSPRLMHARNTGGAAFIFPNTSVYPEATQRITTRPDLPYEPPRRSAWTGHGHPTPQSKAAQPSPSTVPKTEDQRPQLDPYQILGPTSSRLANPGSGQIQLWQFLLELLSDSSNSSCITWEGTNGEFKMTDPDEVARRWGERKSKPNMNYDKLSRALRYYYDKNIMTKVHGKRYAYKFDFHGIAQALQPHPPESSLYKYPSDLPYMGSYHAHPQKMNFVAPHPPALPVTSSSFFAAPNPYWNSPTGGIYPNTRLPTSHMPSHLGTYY
# Procedure, shortened: as §1
# ELF1 = ELF1 (Homo sapiens, UniProt P32519 1-619); conditions: protein: recombinant; tags: N-terminal GST; dsDNA, one strand shown
# Procedure, shortened: as §1
# EHF = biological target: T5, EHF (Homo sapiens, UniProt Q9NZC4 1-300); conditions: protein: recombinant; tags: N-terminal GST; dsDNA, one strand shown
# T5 sequence: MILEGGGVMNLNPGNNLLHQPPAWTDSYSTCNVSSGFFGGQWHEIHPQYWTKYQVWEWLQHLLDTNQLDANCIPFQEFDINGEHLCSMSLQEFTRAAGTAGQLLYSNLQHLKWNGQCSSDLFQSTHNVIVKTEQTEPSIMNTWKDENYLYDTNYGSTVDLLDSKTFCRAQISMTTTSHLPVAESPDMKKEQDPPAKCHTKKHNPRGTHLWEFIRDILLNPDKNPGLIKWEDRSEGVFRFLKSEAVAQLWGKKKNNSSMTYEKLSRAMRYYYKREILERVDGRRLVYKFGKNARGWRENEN
# Procedure, shortened: as §1
# SPI1 = SPI1 (Homo sapiens, UniProt P17947 1-270); conditions: protein: recombinant; tags: N-terminal GST; dsDNA, one strand shown
# Procedure, shortened: as §1
# SPIB = SPIB (Homo sapiens, UniProt Q01892 1-262); conditions: protein: recombinant; tags: N-terminal GST; dsDNA, one strand shown
# Procedure, shortened: as §1
# ELK3 = biological target: T6, ELK3 (Homo sapiens, UniProt P41970 1-407); conditions: protein: recombinant; tags: N-terminal GST; dsDNA, one strand shown
# T6 sequence: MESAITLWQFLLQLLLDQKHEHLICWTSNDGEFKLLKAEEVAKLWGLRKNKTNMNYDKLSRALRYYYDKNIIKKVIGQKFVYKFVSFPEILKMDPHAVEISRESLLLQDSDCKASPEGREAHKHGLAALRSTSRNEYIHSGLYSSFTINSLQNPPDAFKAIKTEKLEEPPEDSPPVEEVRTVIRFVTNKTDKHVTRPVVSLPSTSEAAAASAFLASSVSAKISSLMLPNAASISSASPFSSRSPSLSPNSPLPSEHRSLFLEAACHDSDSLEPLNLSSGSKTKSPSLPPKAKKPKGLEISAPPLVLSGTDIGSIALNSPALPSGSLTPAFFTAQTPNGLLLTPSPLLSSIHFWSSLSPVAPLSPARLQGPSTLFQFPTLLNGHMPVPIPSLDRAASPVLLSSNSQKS
# Procedure, shortened: as §1
# FEV = biological target: T7, FEV (Homo sapiens, UniProt Q99581 1-238); conditions: protein: recombinant; tags: N-terminal GST; dsDNA, one strand shown
# T7 sequence: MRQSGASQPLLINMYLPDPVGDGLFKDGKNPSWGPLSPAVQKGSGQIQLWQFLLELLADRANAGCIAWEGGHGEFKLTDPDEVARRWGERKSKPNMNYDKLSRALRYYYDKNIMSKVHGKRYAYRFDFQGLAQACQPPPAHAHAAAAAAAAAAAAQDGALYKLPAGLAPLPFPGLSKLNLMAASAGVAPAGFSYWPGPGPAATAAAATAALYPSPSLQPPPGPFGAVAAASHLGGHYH
# Procedure, shortened: as §1
# ETV5 = ETV5 (Homo sapiens, UniProt P41161 1-510); conditions: protein: recombinant; tags: N-terminal GST; dsDNA, one strand shown
# Procedure, shortened: as §1
# HSF1 = HSF1 (Homo sapiens, UniProt Q00613 1-529); conditions: protein: recombinant; tags: N-terminal GST; chain copies: 3; dsDNA, one strand shown
# Procedure, shortened: as §1
# SPIC = biological target: T8, SPIC (Homo sapiens, UniProt Q8N5J4 1-248); conditions: protein: recombinant; tags: N-terminal GST; dsDNA, one strand shown
# T8 sequence: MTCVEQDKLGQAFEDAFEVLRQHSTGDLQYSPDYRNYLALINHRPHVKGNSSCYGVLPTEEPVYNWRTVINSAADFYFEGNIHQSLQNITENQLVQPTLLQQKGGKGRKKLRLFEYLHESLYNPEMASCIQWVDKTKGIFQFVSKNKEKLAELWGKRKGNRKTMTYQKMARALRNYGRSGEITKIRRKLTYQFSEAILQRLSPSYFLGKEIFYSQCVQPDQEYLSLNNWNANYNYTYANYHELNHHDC
# Procedure, shortened: as §1
# ELF4 = ELF4 (Homo sapiens, UniProt Q99607 1-663); conditions: protein: recombinant; tags: N-terminal GST; dsDNA, one strand shown
# Procedure, shortened: as §1
# ELK4 = biological target: T9, ELK4 (Homo sapiens, UniProt P28324-2 1-405); conditions: protein: recombinant; tags: N-terminal GST; dsDNA, one strand shown
# T9 sequence: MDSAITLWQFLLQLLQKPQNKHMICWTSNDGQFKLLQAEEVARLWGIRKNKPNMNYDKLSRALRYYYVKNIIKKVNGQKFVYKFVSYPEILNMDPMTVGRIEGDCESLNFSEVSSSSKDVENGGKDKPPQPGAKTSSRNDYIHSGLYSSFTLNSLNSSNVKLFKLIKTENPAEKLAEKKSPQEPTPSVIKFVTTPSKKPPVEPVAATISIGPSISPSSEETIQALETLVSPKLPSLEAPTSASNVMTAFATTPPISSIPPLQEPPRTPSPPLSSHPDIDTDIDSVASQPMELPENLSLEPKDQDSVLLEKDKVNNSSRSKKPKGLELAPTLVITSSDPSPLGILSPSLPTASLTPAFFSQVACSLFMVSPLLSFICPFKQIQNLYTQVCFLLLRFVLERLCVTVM
# Procedure, shortened: as §1
# ETV2 = biological target: T10, ETV2 (Homo sapiens, UniProt O00321 1-342); conditions: protein: recombinant; tags: N-terminal GST; dsDNA, one strand shown
# T10 sequence: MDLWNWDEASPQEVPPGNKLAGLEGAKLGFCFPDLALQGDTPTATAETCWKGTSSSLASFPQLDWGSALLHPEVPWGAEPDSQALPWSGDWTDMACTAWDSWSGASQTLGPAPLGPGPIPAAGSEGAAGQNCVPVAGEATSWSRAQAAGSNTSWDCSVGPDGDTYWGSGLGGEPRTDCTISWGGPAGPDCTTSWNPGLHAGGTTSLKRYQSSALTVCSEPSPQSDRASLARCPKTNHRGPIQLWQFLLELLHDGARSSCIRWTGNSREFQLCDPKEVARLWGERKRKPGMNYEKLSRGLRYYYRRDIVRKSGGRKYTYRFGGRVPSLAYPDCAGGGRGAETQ
# Procedure, shortened: as §1
# ELF3 = biological target: T11, ELF3 (Homo sapiens, UniProt P78545 1-371); conditions: protein: recombinant; tags: N-terminal GST; dsDNA, one strand shown
# T11 sequence: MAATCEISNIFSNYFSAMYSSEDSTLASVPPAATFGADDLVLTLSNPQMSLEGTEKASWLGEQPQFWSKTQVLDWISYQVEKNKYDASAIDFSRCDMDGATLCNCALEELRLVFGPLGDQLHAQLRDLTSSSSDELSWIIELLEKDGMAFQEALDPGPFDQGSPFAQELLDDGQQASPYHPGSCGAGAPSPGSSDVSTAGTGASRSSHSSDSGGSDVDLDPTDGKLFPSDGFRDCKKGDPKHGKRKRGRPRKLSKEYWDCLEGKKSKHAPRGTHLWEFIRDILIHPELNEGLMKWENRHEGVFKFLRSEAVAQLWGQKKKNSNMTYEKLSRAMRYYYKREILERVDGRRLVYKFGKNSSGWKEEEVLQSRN
# Procedure, shortened: as §1
# CRX = CRX (Homo sapiens, UniProt O43186 1-299); conditions: protein: recombinant; tags: N-terminal GST; dsDNA, one strand shown
# Procedure, shortened: as §1
# ETV1 = ETV1 (Homo sapiens, UniProt P50549 1-477); conditions: protein: recombinant; tags: N-terminal GST; dsDNA, one strand shown
# Procedure, shortened: as §1
# Sequence of ETV1 (P50549 whole entry): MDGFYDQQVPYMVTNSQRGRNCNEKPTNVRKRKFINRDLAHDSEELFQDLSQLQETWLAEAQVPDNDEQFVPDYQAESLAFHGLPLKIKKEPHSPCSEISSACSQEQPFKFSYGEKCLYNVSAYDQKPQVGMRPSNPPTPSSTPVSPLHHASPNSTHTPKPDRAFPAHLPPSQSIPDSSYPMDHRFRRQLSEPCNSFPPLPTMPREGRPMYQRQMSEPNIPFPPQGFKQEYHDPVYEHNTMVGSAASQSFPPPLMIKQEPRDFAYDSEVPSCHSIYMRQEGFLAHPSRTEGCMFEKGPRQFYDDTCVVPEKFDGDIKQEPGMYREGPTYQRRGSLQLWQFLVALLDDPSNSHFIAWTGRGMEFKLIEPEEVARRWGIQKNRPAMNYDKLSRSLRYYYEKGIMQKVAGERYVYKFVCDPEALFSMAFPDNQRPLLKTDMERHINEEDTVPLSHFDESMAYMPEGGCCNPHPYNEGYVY
# Sequence of ETV5 (P41161 whole entry): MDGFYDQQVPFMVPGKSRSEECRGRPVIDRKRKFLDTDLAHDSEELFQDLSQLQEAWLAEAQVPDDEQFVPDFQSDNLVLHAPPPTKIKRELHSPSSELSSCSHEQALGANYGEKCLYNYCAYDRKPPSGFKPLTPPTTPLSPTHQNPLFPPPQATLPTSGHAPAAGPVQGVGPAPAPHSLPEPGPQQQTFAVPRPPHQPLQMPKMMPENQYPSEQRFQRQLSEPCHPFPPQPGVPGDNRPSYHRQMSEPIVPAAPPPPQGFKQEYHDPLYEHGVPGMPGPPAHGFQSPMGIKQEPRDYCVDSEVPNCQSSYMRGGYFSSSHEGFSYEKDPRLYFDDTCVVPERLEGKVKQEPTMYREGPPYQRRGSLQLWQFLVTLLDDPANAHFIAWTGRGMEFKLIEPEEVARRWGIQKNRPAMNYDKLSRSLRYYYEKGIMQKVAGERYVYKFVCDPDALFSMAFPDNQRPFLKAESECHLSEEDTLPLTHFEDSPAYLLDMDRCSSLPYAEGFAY
# Sequence of HSF1 (Q00613 whole entry): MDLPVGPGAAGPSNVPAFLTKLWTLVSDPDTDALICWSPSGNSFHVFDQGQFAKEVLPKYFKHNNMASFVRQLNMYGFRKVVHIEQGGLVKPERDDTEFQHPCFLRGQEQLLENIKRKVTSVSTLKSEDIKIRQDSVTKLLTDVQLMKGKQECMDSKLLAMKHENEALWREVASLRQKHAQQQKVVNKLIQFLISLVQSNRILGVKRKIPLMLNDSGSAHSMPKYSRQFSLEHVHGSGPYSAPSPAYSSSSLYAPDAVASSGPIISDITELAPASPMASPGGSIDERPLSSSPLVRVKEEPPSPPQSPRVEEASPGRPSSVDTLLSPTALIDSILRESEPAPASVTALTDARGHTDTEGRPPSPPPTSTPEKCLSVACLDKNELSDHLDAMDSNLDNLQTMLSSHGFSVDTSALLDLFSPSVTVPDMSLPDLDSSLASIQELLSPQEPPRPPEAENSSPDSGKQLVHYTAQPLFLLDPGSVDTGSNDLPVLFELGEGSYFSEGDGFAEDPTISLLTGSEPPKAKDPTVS
# Sequence of SPIB (Q01892 whole entry): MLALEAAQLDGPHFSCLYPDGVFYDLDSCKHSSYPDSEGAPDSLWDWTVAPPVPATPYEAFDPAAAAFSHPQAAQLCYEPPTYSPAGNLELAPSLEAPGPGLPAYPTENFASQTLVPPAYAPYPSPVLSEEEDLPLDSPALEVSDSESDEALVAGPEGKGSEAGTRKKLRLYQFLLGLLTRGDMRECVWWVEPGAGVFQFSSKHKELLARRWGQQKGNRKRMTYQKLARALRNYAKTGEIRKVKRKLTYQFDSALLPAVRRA
# Sequence of ELF4 (Q99607 whole entry): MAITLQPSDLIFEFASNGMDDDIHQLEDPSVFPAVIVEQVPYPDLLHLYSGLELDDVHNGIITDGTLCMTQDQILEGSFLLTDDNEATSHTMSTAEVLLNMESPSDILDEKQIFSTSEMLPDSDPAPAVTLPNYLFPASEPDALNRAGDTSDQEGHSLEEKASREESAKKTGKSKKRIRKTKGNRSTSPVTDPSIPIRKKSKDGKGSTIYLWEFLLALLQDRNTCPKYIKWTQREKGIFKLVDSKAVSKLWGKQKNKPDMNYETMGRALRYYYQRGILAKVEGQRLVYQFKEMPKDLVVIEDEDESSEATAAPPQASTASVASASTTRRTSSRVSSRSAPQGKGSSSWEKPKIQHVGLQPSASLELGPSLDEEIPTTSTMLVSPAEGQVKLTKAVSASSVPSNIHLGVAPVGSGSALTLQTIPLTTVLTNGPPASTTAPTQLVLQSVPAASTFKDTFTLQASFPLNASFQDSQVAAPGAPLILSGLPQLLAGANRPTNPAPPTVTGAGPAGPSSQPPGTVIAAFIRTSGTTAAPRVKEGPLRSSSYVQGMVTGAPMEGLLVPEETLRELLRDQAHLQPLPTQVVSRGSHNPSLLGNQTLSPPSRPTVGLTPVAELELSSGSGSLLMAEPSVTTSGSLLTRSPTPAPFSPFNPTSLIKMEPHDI
# Sequence of CRX (O43186 whole entry): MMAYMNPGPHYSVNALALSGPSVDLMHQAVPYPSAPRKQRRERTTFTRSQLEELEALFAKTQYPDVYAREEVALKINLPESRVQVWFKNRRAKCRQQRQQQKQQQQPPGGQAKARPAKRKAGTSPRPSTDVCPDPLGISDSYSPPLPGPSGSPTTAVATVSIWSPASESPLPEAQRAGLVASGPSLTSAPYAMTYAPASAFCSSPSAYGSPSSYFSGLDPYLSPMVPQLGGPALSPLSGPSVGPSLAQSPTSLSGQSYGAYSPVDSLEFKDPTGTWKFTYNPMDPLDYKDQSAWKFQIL
# Sequence of ELF1 (P32519 whole entry): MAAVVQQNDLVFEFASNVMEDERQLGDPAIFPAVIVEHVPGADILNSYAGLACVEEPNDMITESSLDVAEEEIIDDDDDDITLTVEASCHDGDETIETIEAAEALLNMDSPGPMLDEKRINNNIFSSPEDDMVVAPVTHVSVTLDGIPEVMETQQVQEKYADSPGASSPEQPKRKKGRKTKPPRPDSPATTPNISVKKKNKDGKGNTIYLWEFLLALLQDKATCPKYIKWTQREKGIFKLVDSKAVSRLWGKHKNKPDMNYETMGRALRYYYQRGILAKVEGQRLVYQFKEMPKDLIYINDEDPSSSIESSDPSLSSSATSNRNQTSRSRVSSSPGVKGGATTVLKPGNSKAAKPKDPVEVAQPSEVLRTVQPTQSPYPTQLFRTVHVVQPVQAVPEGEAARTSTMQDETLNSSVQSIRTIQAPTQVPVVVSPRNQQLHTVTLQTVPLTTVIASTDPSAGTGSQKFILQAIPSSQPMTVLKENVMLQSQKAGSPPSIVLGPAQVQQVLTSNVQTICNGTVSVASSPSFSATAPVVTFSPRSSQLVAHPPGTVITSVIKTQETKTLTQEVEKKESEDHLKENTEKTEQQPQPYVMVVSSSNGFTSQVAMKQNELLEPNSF
sequence,measurement,setting,value
TCTGCA,binding signal,FLI1,"1.42 fold enrichment (6-mer frequency, TF over GST control)"
same,binding signal,ELK1,"1.4 fold enrichment (6-mer frequency, TF over GST control)"
same,binding signal,GABPA,"1.31 fold enrichment (6-mer frequency, TF over GST control)"
same,binding signal,ERG,"1.25 fold enrichment (6-mer frequency, TF over GST control)"
same,binding signal,ELF1,"1.3 fold enrichment (6-mer frequency, TF over GST control)"
same,binding signal,EHF,"1.27 fold enrichment (6-mer frequency, TF over GST control)"
same,binding signal,SPI1,"1.33 fold enrichment (6-mer frequency, TF over GST control)"
same,binding signal,SPIB,"1.41 fold enrichment (6-mer frequency, TF over GST control)"
same,binding signal,ELK3,"1.48 fold enrichment (6-mer frequency, TF over GST control)"
same,binding signal,FEV,"1.43 fold enrichment (6-mer frequency, TF over GST control)"
same,binding signal,ETV5,"1.36 fold enrichment (6-mer frequency, TF over GST control)"
same,binding signal,HSF1,"1.26 fold enrichment (6-mer frequency, TF over GST control)"
same,binding signal,SPIC,"1.36 fold enrichment (6-mer frequency, TF over GST control)"
same,binding signal,ELF4,"1.42 fold enrichment (6-mer frequency, TF over GST control)"
same,binding signal,ELK4,"1.43 fold enrichment (6-mer frequency, TF over GST control)"
same,binding signal,ETV2,"1.2 fold enrichment (6-mer frequency, TF over GST control)"
same,binding signal,ELF3,"1.36 fold enrichment (6-mer frequency, TF over GST control)"
same,binding signal,CRX,"1.25 fold enrichment (6-mer frequency, TF over GST control)"
same,binding signal,ETV1,"1.26 fold enrichment (6-mer frequency, TF over GST control)"
